A word on the AC50: it is the concentration at which the activity in the assay is half-maximal.

Assay [1] deals with guinea pig Leukotriene D4 Receptor (LTD4), CYSLTR1 (gene 100135514) (UniProt Q2NNR5). Description: NVS_GPCR_gLTD4: NovaScreen (NVS) G Protein-Coupled Receptor Assay for guinea pig Leukotriene D4 Receptor (LTD4) (AID 2283248). The method in brief:
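Guinea pig lung membrane preparation; bound radioligand measured by filter scintillation after 1 h, loss of signal versus DMSO marking displacement. Compounds tested at 25 uM in duplicate, hits retested to max 50 uM.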

The target of assay [2] is human SRC Proto-Oncogene, Non-receptor Tyrosine Kinase (SRC), SRC (gene 6714) (UniProt P12931). Kind of assay: NVS_ENZ_hSRC: NovaScreen (NVS) Enzymatic Assay for human SRC Proto-Oncogene, Non-receptor Tyrosine Kinase (SRC) (AID 2283223). The method in brief:
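Compounds passing 30% inhibition at 25 uM (duplicate) were titrated to a top concentration of 50 uM. Enzyme activity read by fluorescence with mobility-shift substrate/product separation after 1 h; DMSO baseline.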

Assay [3] concerns the target human Sirtuin 3 (SIRT3), SIRT3 (gene 23410) (UniProt Q9NTG7). Description: NVS_ENZ_hSIRT3: NovaScreen (NVS) Enzymatic Assay for human Sirtuin 3 (SIRT3) (AID 2283222). The gist of the method: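 Cell-free enzyme assay with recombinant protein and fluorescent substrate, product separated by electrophoretic mobility shift; read 1 hour after dosing. Screened in duplicate at 25 uM, then singleton concentration-response up to 50 uM; loss of signal versus DMSO.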

Assay [4] has as its target rabbit Imidazoline 2 Central (I2C), CKB (gene 100009085) (UniProt P00567). Kind of assay: NVS_ENZ_rabI2C: NovaScreen (NVS) Enzymatic Assay for rabbit Imidazoline 2 Central (I2C) (AID 2283228). The gist of the method:
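Rabbit brain membranes, cell-free; readout by filter-based scintillation counting 1.5 hours after dosing, loss of signal vs DMSO. Initial duplicate test at 25 uM, then concentration-response with 50 uM top concentration.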

For assay [5], the target named is bovine Dopamine Receptor (DR), Non-selective Binding, DRD1 (gene 281125) (UniProt Q95136). Description: NVS_GPCR_bDR_NonSelective: NovaScreen (NVS) G Protein-Coupled Receptor Assay for bovine Dopamine Receptor (DR), Non-selective Binding (AID 2283241). The method in brief: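 Filter-based radioligand binding with bovine striatal membrane, incubated 1 h; DMSO as negative baseline. Initial duplicate single-point test at 25 uM preceded concentration series for actives.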
bovine Dopamine Receptor (DR), Non-selective Binding, DRD1 (gene 281125), sequence (Q95136 whole entry, looked up): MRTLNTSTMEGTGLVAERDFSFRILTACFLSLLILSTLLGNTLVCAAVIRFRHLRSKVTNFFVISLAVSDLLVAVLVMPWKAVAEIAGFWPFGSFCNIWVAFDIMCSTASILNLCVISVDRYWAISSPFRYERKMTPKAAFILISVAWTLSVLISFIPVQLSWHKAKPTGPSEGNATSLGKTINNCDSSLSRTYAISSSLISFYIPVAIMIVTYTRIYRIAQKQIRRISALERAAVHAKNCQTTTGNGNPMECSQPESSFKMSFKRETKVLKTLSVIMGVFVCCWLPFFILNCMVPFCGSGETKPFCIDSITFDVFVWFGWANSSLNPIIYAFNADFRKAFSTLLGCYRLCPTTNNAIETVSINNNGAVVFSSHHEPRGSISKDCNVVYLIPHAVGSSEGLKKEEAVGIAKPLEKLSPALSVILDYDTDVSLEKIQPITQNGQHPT

Assay [6] is described as follows: NVS_GPCR_bNPY_NonSelective: NovaScreen (NVS) G Protein-Coupled Receptor Assay for bovine Neuropeptide Y (NPY) Receptor, Non-selective Binding (AID 2283245). The gist of the method:
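Displacement of radioligand from bovine hippocampal membrane receptors, read by filtration and scintillation counting after 1 hour. Concentration-response to a top of 50 uM followed a 25 uM duplicate primary screen. Loss of signal versus DMSO.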

Assay [7] has as its system guinea pig Muscarinic, Peripheral (Mperiperal) Receptor, Non-selective Binding, gene 100379235. Kind of assay: NVS_GPCR_gMPeripheral_NonSelective: NovaScreen (NVS) G Protein-Coupled Receptor Assay for guinea pig Muscarinic, Peripheral (Mperiperal) Receptor, Non-selective Binding (AID 2283250). The gist of the method: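 Screened in duplicate at 25 uM, hits retested in concentration series to 50 uM max, using bladder membrane radioligand displacement from guinea pig. Filtration and scintillation counting 1 h post-dose, fitted relative to DMSO.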

Assay [8] addresses human Sirtuin 1 (SIRT1), SIRT1 (gene 23411) (UniProt Q96EB6). Description: NVS_ENZ_hSIRT1: NovaScreen (NVS) Enzymatic Assay for human Sirtuin 1 (SIRT1) (AID 2283219). The gist of the method:
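Cell-free recombinant SIRT1 with a fluorescent substrate; substrate and product separated by electrophoretic mobility shift and read by fluorescence intensity, 1 h after dosing. Primary screen at 25 uM in duplicate; hits re-run in concentration-response up to 50 uM, relative to DMSO.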

Assay [9] has as its target human Tropomyosin Receptor Kinase A (TRKA), NTRK1 (gene 4914) (UniProt P04629). Kind of assay: NVS_ENZ_hTrkA: NovaScreen (NVS) Enzymatic Assay for human Tropomyosin Receptor Kinase A (TRKA) (AID 2283224). The method in brief:
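Compounds were screened at 25 uM in duplicate, then concentration series to a 50 uM top for those meeting threshold (e.g. 30% inhibition). Enzyme was recombinant human TrkA, incubated 1 h. Product formation was quantified by fluorescence after mobility-shift separation.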

Assay [10] addresses human Vascular Endothelial Growth Factor Receptor 2 (VEGFR2), KDR (gene 3791) (UniProt P35968). Kind of assay: NVS_ENZ_hVEGFR2: NovaScreen (NVS) Enzymatic Assay for human Vascular Endothelial Growth Factor Receptor 2 (VEGFR2) (AID 2283230). The method in brief: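 Cell-free recombinant VEGFR2 kinase, fluorescent substrate with electrophoretic mobility-shift separation; read 1 h after dosing. Screened at 25 uM in duplicate, hits to concentration-response up to 50 uM; loss-of-signal versus DMSO.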

Results filed as inconclusive are left out. Calls of active or inactive are those of the source. How the source made its calls: active means hit-call score of the fitted dose curve at least 0.9, where 1 is the maximum; inconclusive means response in the unintended direction; inactive means score below 0.9.

human Sirtuin 3 (SIRT3), SIRT3 (gene 23410), sequence (Q9NTG7 whole entry, looked up): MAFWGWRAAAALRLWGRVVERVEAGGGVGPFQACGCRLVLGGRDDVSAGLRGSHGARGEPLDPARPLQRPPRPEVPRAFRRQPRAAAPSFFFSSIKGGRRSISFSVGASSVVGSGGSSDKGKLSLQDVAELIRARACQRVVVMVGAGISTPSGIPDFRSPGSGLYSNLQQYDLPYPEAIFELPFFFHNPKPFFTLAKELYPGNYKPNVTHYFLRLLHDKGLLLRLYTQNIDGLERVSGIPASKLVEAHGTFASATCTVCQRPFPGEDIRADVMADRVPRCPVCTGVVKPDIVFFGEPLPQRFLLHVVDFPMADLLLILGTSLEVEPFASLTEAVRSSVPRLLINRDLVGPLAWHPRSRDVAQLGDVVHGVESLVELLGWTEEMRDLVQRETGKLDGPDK
guinea pig Leukotriene D4 Receptor (LTD4), CYSLTR1 (gene 100135514), sequence (Q2NNR5 whole entry, looked up): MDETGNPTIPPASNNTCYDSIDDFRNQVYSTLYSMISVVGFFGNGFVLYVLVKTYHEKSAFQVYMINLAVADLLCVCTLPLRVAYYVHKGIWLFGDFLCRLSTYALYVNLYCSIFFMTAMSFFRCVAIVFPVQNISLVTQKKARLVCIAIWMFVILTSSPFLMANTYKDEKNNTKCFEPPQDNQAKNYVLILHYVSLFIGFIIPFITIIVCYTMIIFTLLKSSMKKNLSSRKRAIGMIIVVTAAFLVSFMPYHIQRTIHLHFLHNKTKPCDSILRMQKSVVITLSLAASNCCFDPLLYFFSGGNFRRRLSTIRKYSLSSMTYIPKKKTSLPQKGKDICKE
rabbit Imidazoline 2 Central (I2C), CKB (gene 100009085), sequence (P00567 whole entry, looked up): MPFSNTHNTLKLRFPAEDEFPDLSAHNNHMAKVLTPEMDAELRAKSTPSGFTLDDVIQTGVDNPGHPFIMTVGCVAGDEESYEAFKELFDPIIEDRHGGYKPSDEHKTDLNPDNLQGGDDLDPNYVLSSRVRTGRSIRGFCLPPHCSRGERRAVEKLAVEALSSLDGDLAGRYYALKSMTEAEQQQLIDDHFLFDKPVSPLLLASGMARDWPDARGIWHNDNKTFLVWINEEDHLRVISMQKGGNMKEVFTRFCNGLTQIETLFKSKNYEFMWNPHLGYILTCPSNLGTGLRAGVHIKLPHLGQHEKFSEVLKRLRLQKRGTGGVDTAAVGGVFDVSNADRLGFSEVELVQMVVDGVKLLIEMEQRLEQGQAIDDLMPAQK
human Tropomyosin Receptor Kinase A (TRKA), NTRK1 (gene 4914), sequence (P04629 whole entry, looked up): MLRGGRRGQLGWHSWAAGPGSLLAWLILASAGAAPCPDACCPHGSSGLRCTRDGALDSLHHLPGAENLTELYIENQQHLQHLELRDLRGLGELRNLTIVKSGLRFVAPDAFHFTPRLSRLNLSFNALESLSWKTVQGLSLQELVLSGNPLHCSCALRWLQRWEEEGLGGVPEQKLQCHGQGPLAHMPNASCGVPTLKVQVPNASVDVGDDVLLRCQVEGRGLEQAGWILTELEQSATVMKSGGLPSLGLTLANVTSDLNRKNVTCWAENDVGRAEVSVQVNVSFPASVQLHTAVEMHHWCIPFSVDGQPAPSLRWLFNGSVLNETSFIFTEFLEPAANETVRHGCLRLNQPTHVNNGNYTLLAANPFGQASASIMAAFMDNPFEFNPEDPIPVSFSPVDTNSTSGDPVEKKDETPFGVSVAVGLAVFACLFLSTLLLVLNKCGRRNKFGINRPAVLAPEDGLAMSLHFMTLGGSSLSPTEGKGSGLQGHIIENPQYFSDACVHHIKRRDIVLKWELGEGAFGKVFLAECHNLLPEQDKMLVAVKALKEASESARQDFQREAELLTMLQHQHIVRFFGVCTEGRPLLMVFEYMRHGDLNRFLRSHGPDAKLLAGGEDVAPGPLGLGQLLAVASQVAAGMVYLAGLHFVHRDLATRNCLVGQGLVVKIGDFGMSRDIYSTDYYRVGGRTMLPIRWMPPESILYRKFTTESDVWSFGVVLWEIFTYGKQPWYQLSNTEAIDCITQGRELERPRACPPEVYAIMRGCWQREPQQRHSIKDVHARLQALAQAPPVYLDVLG
human SRC Proto-Oncogene, Non-receptor Tyrosine Kinase (SRC), SRC (gene 6714), sequence (P12931 whole entry, looked up): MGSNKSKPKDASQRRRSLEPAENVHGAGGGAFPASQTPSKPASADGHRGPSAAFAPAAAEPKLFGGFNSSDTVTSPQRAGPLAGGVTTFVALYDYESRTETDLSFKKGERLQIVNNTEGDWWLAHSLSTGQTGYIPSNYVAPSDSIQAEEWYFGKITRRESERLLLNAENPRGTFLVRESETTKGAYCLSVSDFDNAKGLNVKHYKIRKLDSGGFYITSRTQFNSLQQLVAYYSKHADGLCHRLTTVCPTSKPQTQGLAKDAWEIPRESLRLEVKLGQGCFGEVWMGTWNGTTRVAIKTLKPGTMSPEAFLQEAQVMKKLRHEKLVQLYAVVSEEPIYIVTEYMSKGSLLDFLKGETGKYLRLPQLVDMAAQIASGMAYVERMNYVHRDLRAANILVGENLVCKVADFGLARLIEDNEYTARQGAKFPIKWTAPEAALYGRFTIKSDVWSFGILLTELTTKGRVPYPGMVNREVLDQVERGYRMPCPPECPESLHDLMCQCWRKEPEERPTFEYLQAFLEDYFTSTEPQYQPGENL
human Vascular Endothelial Growth Factor Receptor 2 (VEGFR2), KDR (gene 3791), sequence (P35968 whole entry, looked up): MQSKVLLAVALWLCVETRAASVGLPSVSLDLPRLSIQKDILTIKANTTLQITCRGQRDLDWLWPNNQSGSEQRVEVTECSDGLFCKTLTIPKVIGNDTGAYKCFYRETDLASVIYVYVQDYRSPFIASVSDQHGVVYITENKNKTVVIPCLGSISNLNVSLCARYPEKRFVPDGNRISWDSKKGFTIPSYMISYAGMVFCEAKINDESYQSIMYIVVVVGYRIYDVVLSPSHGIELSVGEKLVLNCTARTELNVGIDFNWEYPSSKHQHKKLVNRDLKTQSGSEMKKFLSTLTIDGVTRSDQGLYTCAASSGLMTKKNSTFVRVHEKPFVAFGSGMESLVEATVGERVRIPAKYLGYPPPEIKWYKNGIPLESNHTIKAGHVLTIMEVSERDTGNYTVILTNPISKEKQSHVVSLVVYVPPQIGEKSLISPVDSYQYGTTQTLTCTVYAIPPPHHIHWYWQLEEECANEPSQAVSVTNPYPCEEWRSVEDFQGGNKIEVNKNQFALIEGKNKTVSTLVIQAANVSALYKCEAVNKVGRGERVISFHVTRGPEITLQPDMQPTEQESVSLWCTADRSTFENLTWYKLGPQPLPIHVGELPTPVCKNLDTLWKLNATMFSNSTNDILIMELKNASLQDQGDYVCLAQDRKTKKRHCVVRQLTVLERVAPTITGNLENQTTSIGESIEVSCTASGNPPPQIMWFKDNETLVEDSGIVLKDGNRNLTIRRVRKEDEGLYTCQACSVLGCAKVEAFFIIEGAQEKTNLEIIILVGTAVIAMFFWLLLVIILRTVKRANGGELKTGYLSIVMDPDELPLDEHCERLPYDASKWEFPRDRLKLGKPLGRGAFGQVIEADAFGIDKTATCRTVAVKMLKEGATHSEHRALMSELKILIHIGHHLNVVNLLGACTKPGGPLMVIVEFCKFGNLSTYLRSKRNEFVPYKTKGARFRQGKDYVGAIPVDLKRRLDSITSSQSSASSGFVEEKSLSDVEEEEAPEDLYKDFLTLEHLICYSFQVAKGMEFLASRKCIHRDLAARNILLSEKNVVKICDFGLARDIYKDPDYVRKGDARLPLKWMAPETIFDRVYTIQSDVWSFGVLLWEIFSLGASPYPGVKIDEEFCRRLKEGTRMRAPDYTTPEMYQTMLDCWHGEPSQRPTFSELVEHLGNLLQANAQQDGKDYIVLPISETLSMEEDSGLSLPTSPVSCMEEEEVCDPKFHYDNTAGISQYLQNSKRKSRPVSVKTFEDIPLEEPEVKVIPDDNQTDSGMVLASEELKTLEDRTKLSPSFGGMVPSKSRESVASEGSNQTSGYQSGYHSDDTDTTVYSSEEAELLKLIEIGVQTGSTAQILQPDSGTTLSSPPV
human Sirtuin 1 (SIRT1), SIRT1 (gene 23411), sequence (Q96EB6 whole entry, looked up): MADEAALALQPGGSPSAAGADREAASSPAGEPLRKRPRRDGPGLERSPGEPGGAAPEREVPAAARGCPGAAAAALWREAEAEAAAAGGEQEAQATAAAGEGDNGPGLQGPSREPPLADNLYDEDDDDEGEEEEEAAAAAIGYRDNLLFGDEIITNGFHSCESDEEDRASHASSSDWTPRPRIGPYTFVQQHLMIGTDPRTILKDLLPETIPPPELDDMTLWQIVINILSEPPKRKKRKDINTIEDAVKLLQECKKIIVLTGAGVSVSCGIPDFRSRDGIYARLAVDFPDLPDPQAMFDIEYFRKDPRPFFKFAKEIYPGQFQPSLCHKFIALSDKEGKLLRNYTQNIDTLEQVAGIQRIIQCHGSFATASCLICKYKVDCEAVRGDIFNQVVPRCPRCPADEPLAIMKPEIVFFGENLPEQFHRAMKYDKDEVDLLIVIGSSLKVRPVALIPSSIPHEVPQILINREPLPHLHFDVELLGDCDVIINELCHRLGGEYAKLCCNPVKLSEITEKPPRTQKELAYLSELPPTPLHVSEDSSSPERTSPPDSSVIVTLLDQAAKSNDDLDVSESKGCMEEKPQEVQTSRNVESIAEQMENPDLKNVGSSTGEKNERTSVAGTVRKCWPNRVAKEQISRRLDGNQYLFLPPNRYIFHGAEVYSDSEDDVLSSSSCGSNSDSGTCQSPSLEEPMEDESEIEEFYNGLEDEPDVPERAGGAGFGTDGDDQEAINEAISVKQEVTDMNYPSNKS

Consider `O=C1OC2(c3ccc(O)cc3Oc3cc(O)ccc32)c2ccccc21`, for which, in assay [1], the call was inactive.
As for `C#C[C@]1(O)CC[C@H]2[C@@H]3CCc4cc(O)ccc4[C@H]3CC[C@@]21C`, the AC50 in assay [2] was 38.4 µM (active). Also, the molecule was classed as inactive in assay [1].
Take `O=[N+]([O-])c1cc(N(CCO)CCO)ccc1NCCO`: the molecule was called inactive in assay [1].
On to `CC/C(=C(\c1ccccc1)c1ccc(OCCN(C)C)cc1)c1ccccc1`, for which the molecule was classed as inactive in [3], in assay [4] and in assay [5]. Also, the AC50 in [6] was 22.9 µM (active); in assay [7] it was 19.1 µM (active).
As to `C[C@]12CC[C@@H]3c4ccc(O)cc4CC[C@H]3[C@@H]1CC[C@@H]2O`, the molecule was classed as inactive in [3].
For `O=C(c1ccc(OCCN2CCCCC2)cc1)c1c(-c2ccc(O)cc2)sc2cc(O)ccc12`, the AC50 was 17.8 µM (active) in assay [8]; 17.4 µM (active) in [3]; 25 µM (active) in [9]; 10.3 µM (active) in assay [4]; 3.07 µM (active) in assay [10]; 1.02 µM (active) in assay [5]. In assay [7], the AC50 was 5.18 µM (active).
As for `CC1=CC(C)C(C=O)C(C)C1` (stereo not drawn) (tested in a mixture with another compound), the outcome in assay [1] was inactive.

The values above are taken from PubChem BioAssay (EPA / NIEHS).
